Our source for the outcome and AC50 values is PubChem BioAssay (EPA / NIEHS).

More than one record can exist for a structure, and the calls need not agree. Calls of active or inactive are those of the source. Rule for the calls: active = hit-call score of the fitted dose curve at least 0.9, where 1 is the maximum; inactive = score below 0.9.

Read-out in this test: Interleukin-8 (IL8), CXCL8 (gene 3576)
Kind of test: BSK_SAg_IL8: BioMAP Diversity Plus: SAg Assay for Interleukin-8 (IL8) Biomarker Activity (AID 2283094). The conditions noted are these: primary human HUVEC with PBMC; actives raise or lower the signal. Here is the method: BSK_SAg is a cell-based, multiplexed-readout assay that uses umbilical vein endothelium and peripheral blood mononuclear cells, a human vascular primary cell co-culture, with measurements taken at 24 hours after chemical dosing in a 96-well plate.BSK_SAg_IL8 is an assay component measured in the BSK_SAg assay. It measures IL-8 antibody related to regulation of gene expression using ELISA technology.Data from the assay component BSK_SAg_IL8 was analyzed into 1 assay endpoint. This assay endpoint, BSK_SAg_IL8, was analyzed with bidirectional fitting relative to DMSO as the negative control and baseline of activity. Using a type of binding reporter, gain or loss-of-signal activity can be used to understand changes in the signaling as they relate to the gene CXCL8. Furthermore, this assay endpoint can be referred to as a primary readout, because this assay has produced multiple assay endpoints where this one serves a signaling function. To generalize the intended target to other relatable targets, this assay endpoint is annotated to the cytokine intended target family, where the subfamily is interleukins.
The levels of cell surface (or secreted, indicated by the prefix "s") biomarker endpoints were measured by ELISA. Overt cytotoxicity to cells in confluent adherent cultures (all systems other than the BT system) was assessed by measuring total protein levels using sulforhodamine B (SRB) staining in parallel cultures at the time of biomarker measurements, indicated as SRB endpoints. For proliferation assays for adherent cell types, individual cell types are cultured at sub-confluence and relative cell numbers quantified by SRB staining at time points optimized for each system (48 h: 3C and CASM3C systems; 72 h: BT and HDF3CGF systems; 96 h: SAg system). SRB was performed by staining cells with 0.1% SRB after fixation with 10% TCA and reading wells at 560 nm.Viability and proliferation of PBMC (T cells) was quantified by Alamar Blue reduction for the SAg and BT systems. For PBMC viability (referred to as PBMC Cytotoxicity within the assay endpoint names), cells were plated (75,000/well in a 96-well plate) and then chemical samples added for 1 h before addition of activators, SEB and TSST-1 (20 ng/mL final concentration each). Cells were incubated for 90 h. Then, Alamar Blue (20 uL/well) (Invitrogen, Cat DAL1100) was added for 6 h, and the plates were read with a fluorescence microplate reader at 546/580 nm (excitation/emission). For PBMC proliferation, cells were plated and activated as above but incubated for only 16 h prior to addition of Alamar Blue. Plates were read after 6 h.
Turning to `O=C(Nc1ccc2c(O)c(N=Nc3ccc(N=Nc4ccc(S(=O)(=O)O)cc4)cc3)c(S(=O)(=O)O)cc2c1)c1ccccc1`, the result was inactive.
Same read-out and setting: next, `CC(C=O)Cc1ccc(C(C)(C)C)cc1` (stereo not given): “inactive”; `CN(C)C(=S)SC(=S)N(C)C`: “inactive”; `IC(I)I`: “inactive”.
Regarding `C=CC(C)(O)CCC=C(C)C` (stereo not given), the result was inactive.
As for `CCC(C)c1cc([N+](=O)[O-])cc([N+](=O)[O-])c1OC(=O)OC(C)C` (stereo not given), the result was inactive.
Consider `CCCCOC(=O)CCCCCCCC(=O)OCCCC`, for which the outcome was inactive.
Same read-out and setting: next, `C=C(C)C(=O)OCC(CC)(COC(=O)C(=C)C)COC(=O)C(=C)C`: “inactive”.
As for `CCCCN(CCCC)C(=O)N(CCCC)CCCC`, the AC50 was 15.6 µM (active).
`CCN(CC)C(=O)N(CC)CC`: the outcome was inactive.
On the same count and under the same terms, next, `C=C(C)[C@H]1CC=C(C)C(=O)C1`: “inactive”; `COc1ccc(OC)c(N=Nc2c(O)ccc3ccccc23)c1`: “inactive”.
`CCOC(=O)C(C#N)=C(c1ccccc1)c1ccccc1`: the AC50 is 20 µM (active) and the outcome was inactive.
On to `Cc1cc(CCC(=O)OCCOCCOCCOC(=O)CCc2cc(C)c(O)c(C(C)(C)C)c2)cc(C(C)(C)C)c1O`, for which the result was inactive.
For `CCCCCCCCCCCCCCCC(=O)OC/C=C(C)/C=C/C=C(C)/C=C/C1=C(C)CCCC1(C)C`, the outcome was inactive.
As to `CC1(C)CCC[C@]2(C)[C@H]3CCO[C@]3(C)CC[C@@H]12`, the result was inactive.
With `CC(=O)Nc1ccc(C(=O)CCl)cc1`, the AC50 is 4.9 µM (active).
As for `CC(=O)c1c(C)c([N+](=O)[O-])c(C(C)(C)C)c([N+](=O)[O-])c1C`, the result was inactive.
In the case of `C[C@@H]1CCN(C(=O)[C@H](CCCN=C(N)N)NS(=O)(=O)c2cccc3c2NC[C@H](C)C3)[C@@H](C(=O)O)C1`, the result was inactive.
For the compound `CCCCCCC(CO)CCCC` (stereo not given), the outcome was inactive.
For `O=C1OC[C@H](Cc2cccc(O)c2)[C@H]1Cc1cccc(O)c1`, the result was inactive.
`C=C(C)C(=O)OCCOCCOCCOCCOC(=O)C(=C)C`: the outcome was inactive.
For the compound `CC(C)(N=C=O)c1cccc(C(C)(C)N=C=O)c1`, the outcome was inactive.
Consider `c1ccc(Oc2ccccc2)cc1`, for which the outcome was inactive.
Regarding `CS(=O)(=O)OCCCCOS(C)(=O)=O`, the result was inactive.
In the case of `C=C(C)C(=O)OCCOCCOCCOC(=O)C(=C)C`, the result was inactive.
On to `Clc1cc(Cl)c(-c2c(Cl)c(Cl)cc(Cl)c2Cl)cc1Cl`, for which the AC50 is 10 µM (active).
On to `O=C1OC2(c3ccccc31)c1ccc(O)c(Br)c1Oc1c2ccc(O)c1Br`, for which the result was inactive.
For `CS(=O)(=O)c1ccc(C2=C(c3ccccc3)C(=O)OC2)cc1`, the outcome was inactive.
As for `c1ccc(CCc2ccccc2)cc1`, the AC50 was 31.6 µM (active).
Turning to `CC(C)(C)CC(C)(C)c1ccc(OCCOCC[N+](C)(C)Cc2ccccc2)cc1`, the AC50 was 2.46 µM (active).
The same measure, in the same setting: as for `CC(=O)C1(C)CC2=C(CCCC2(C)C)CC1C` (stereo not given), the figure is 34.4 µM (active); as for `O=C1c2ccccc2C(=O)c2c(O)ccc(O)c21`, 3.15 µM (active); as for `Oc1c(Cl)cc(Cl)c(Cl)c1Cc1c(O)c(Cl)cc(Cl)c1Cl`, 4.7 µM (active).
Take `c1ccc2cc(Nc3ccc(Nc4ccc5ccccc5c4)cc3)ccc2c1`: the result was inactive.
As to `CSCCC=O`, the result was inactive.
Turning to `CC(CN=Cc1ccccc1O)N=Cc1ccccc1O` (stereo not given), the result was inactive.
On to `O=CN1CCOCC1`, for which the outcome was inactive.
`COc1cc(Cl)c(OC)cc1N`: the outcome was inactive.
